Assay results as given in the supplement of paper PMC11417369.
± gives the standard deviation of the averaged measurements. In all, about 25,000 sequences were measured (“ln(normalized median fluorescence intensity)”: median about 10, highest 2% from about 12 on). The entries come from a sample that favours the highest values as a whole.

tested on: PfAP2-G AP2 domain (GST-tagged); experiment: gcPBM binding intensity (ln(normalized median fluorescence intensity)); higher = stronger DNA binding
Summary of the method: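 Probes on an Agilent 4 × 180k array were primer-extended, double-stranded and 36 bp long, taken from intergenic genomic regions, with negative controls added. GST-tagged P. falciparum DNA-binding domains from E. coli, about 25 μg on average, were applied to the array for 1 h in 1× PBS containing 1% milk, 0.2 mg/ml BSA, 0.5% salmon testes DNA and 0.03% Triton X-100. Binding intensity, obtained after Alexa488 anti-GST antibody detection and a 488 nm scan, is the highest Masliner-normalised natural-log median intensity across replicate spots of either probe orientation.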

Sequence	gcPBM binding intensity (ln)
TTTTTATAAAAATTATTAAAAAAATTATTTATAGCT [CACACA_negctrl_site265]	9.54 ± 0.12
GTACCTATTTCATACACACACACACCCAAACAAACA [CACACA_site976]	10.7 ± 0.51
TGATAACCAAAAAGGGGTACATACACAAAAAAATAC [XGTACX_site1254]	11.7 ± 0.91
AAATAAAAGTTCACCTGTACACACATATATATATGT [XGTACX_site3513]	11.5 ± 0.66
GGCATAAATATATGCACACACAAAAAAAAAAAAAAA [CACACA_site59]	10 ± 0.65
AATAAATAAATATATACACACATATATCTGTACATA [CACACA_site9034]	10.9 ± 0.67
TGAAAATAATTATAGGTGCATAAACATACGGATCTT	10.21 ± 0.021
ATATATATATATATATGTACGTACTCAGTTATGCCT [XGTACX_site453]	11.7 ± 1.2
CTATCATATTTATGCACACAAAAATAATTAATTCGT [CACACA_site2614]	10.2 ± 0.23
AAAACTATAATGAATAGTACATAAAAATGGATATAT [XGTACX_site6056]	11 ± 0.5
ATATTAATTCTACATTGTACACATGAAAAAATATAA [XGTACX_site8759]	11.4 ± 0.96
TATACATTTTTATAAAGTACACAAAAATAAATATAA [XGTACX_site1647]	11.5 ± 0.95
TTTCATAACAAAAAAGTGCAAAATAGCACGAACATT [GTGCAC_site9703]	10.3 ± 0.16
TATAAAAAATTATGTTGTACGTAATATAAAATTTGT [XGTACX_site7122]	11.4 ± 0.86
CTTTTGCCCAAAAAGGTACACACCACAATGTACATA [CACACA_site809]	11.6 ± 0.91
TGGTCTTTTAAACAAAAATATAAATTTTTAAATATG [CACACA_negctrl_site392]	9.94 ± 0.23
TTAATATATTATATTTGTACATATATATATATACAA [XGTACX_site4798]	10.9 ± 0.62
TATATTATATTTTTATGTACTTATTTATTTTGTTTC [XGTACX_site6145]	11.3 ± 0.67
CATCTTATATAATCATGTACATATAGAGACTTCTTT [XGTACX_site7685]	11.1 ± 0.63
TTAAAAGAAAATAGGTGTACACATAATATATACATA [XGTACX_site7697]	11.8 ± 1
AATATATATATTTAAGTGCATAATATTGTAATATTA	9.91 ± 0.028
TTTTTTAAAAATAACTGTACAGAGGCTGTTAGGATA [XGTACX_site2521]	11 ± 0.4
AAGTATAAATAAAGGCGTACACATGTAAATTATATT [XGTACX_site126]	11.7 ± 1.1
ATATATATATATATATGTACGTAAACAAAAATTTAT [XGTACX_site6780]	11.4 ± 0.91
ATATATACATATATATGTACGTATATTTTTATTTCT [XGTACX_site6198]	11.6 ± 1.1

Sequence	gcPBM binding intensity (ln)
GATTTATACAAATATGTACACACTAATTATATATTA [CACACA_site8045]	11.5 ± 0.87
CGGATCTATAAGTGTACACAATCTAGCGAAAAGTTT [CACACA_site4932]	11.6 ± 1
TAAAGTTATGCAATAACACACATATACAATACATAT [CACACA_site6698]	9.98 ± 0.057
AATAAATTAATAAGGTGTACATAAATAATTTATATA [XGTACX_site8278]	11.5 ± 0.94
ACTTTTTTAATGTTACGTACACATAAATAATAATTA [XGTACX_site8092]	11.6 ± 0.9
AATAGTAATTTGAATACACACAATAATATATTTATA [CACACA_site7055]	9.96 ± 0.042
ATATATATGGTCATTTGTACATATCGTGAGAGCTGC [XGTACX_site4117]	11 ± 0.49
CATTTTATTTTAATATGTACTTAAAGAAAAAAAATT [XGTACX_site7670]	11.2 ± 0.82
AATAATTAAATATATTTATAACAGGAAAATATTTAT [XGTACX_negctrl_site175]	10.2 ± 0.16
AACACAAGAACAGAACGTACACACACATATATATAT [XGTACX_site7347]	11.3 ± 0.61
ATAAAATATAAAAATTGTACGATAATAATAGTAGGA [XGTACX_site8951]	10.8 ± 0.36
TTTTTTTTGCGTACAGTGCAAATTTATTTACTATTC	11.7 ± 1.1
AAAAAAAATTAAATAAATAAATATACACATATATAT [GTGCAC_negctrl_site394]	9.47 ± 0.26
GATATATATATTCACACACACATGGAAATATATATA [CACACA_site382]	9.88 ± 0.028
AATATTTATATTTAGTGTACAGAAATAAAAAAAAAA [XGTACX_site6066]	11.3 ± 0.93
TTTCCCTTAAATTAATGTACATAAATTGAAAATACC [XGTACX_site1602]	11.3 ± 0.77
CTTATTTAAGAGTATGAACACACATCATACACATAT [CACACA_site9205]	10.3 ± 0.23
AAAACAAATGAGTACACACACATAAAAGTTGAAAAT [CACACA_site6238]	11.8 ± 1.3
TAAGAAATAAATAGTACACACATAGACACCCACCGA [CACACA_site1516]	11.5 ± 0.93
ATGTTTGATGCTACACGTACACACCTTGCAAATATT [XGTACX_site1644]	11.6 ± 1
ATATTATAAATATAATGTACGTTTTAATTTCATGTT [XGTACX_site3557]	11.2 ± 0.79
TAATGTAATACATATTGTACACATACATATATATTT [XGTACX_site7531]	11.2 ± 0.71
TAATTATTTCGTATATTTGAATGGTACATGCTTATA [CACACA_negctrl_site1178]	10.7 ± 0.6
AATGCTATCTTCTTATTTTTCATACACAACATGAAC [CACACA_negctrl_site1809]	10.2 ± 0.11
